The list is not random: actives were taken first. Their share in the collection is about 7.5%.
VP16 counter – inhibits Gal4-VP16 luciferase reporter, ROR gamma counter-screen | Drosophila S2 Gal4-VP16 UAS-luciferase, luminescence, 20 h | Potency, µM (top dose mostly 53.6 µM), for inactives: top-dose activity, negative = inhibition, most hits filed as inhibitors | 310,000 compounds, 3.5% hits;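 also: Gal4-VP16 expression switched on by copper sulfate through the metallothionein promoter; potency is read from the fitted curve at half-maximal effect; nearly all actives have a fitted effect of over 50% in size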
ELG1 repair inh – ELG1-dependent DNA repair inhibition; HEK293T ELG1-luciferase reporter, luminescence, 16 h; DNA damage induced by 5-fluorouridine; AID 504467; Potency, µM (highest dose often 46.1 µM), without a hit: at the top dose activity change, negative = inhibition, usual class: inhibitors; 330,000 compounds, 2.3% hits; also: potency is read from the fitted curve at half-maximal effect; nearly all actives have a fitted effect of over 55% in size
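Luminescence from the luciferase reporter, measured 30 min after ONE-Glo reagent at room temperature, was the read-out. Beforehand, 2,000 cells per well were exposed for 16 hr at 37 °C to 5-fluorouridine together with compound or vehicle.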
TSHR antag – blocks TSH signaling through the human TSH receptor; 330,000 compounds, 0.2% hits; TSHR-expressing cells, TSH-stimulated cAMP HTRF, 2 h; active compounds read low; activity change, negative = inhibition, % at 11.5 µM;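 active = activity change below a set negative limit, meaning inhibition stronger than a set level, cut at about -70% in these data; inconclusive = activity change between two set negative limits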
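TSHR-expressing cells were treated with compounds, then stimulated with TSH at EC80 (4nM final) for 2 hours at 37 deg C. Cellular cAMP was measured by HTRF competition between lysate cAMP and cAMP-d2 for a cryptate-labelled anti-cAMP antibody.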
B2AR arrestin – agonists driving beta-arrestin recruitment to human beta2-adrenergic receptor | beta-arrestin recruitment to beta2AR, cell-based reporter | Potency, µM (titrated, usually from 46.1 µM), for the others: at the highest dose activation, most hits filed as activators | AID 492947 | P07550 | 330,000 compounds, 0.02% hits;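 also: potency is read from the fitted curve at half-maximal effect; 0% = DMSO controls and full agonism = EC100 isoproterenol or metaproterenol; nearly all actives have a fitted effect of over 65% in size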
RORg inh – ROR gamma (mouse) transcription inhibition; Drosophila S2 Gal4-RORgamma UAS-luciferase reporter, 20 h; Potency, µM (series often up to 53.6 µM), inactives show at the top dose activity change, negative = inhibition, usual class: inhibitors; 310,000 compounds, 5.4% hits; also: potency is read from the fitted curve at half-maximal effect; nearly all actives have a fitted effect of over 60% in size
Target sequence (P51450 whole entry, looked up, the tested form may be a part): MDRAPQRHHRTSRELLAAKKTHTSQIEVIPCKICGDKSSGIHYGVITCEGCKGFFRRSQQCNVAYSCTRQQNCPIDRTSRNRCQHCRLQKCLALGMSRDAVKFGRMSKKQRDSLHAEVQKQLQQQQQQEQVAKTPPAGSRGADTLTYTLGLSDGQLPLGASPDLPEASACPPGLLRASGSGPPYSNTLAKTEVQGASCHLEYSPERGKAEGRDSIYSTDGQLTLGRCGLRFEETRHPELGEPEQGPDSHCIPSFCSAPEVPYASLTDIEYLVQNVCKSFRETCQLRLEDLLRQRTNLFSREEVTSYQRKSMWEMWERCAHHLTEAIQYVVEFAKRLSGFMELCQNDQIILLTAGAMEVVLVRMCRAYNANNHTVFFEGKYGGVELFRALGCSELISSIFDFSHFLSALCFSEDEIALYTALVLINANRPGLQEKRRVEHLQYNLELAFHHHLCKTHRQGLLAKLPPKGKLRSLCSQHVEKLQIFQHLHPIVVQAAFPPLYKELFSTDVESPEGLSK
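Luminescence from a UAS-regulated Photinus luciferase reporter in stably transfected Drosophila Schneider cells is measured; decreased signal marks ROR gamma inhibition. Fusion expression is induced by 700 uM copper sulfate for 20 hr.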
The depositor's hits bear a star; ? = inconclusive; / = no result shown. Unless noted, calls follow the shape of the dose curve; as a rule, active = well fitted curve in the direction sought with a large enough effect; inconclusive = small, poorly fitted or top-dose-only effect, or another doubt; inactive = no such curve, though single readings can be large; an effect the other way counts as inactive or inconclusive. Unless noted, % is scaled to controls: 0 for no effect and ±100 for the full control effect.

SMILES	VP16 counter	ELG1 repair inh	TSHR antag	B2AR arrestin	RORg inh
CCOc1ccc(-c2nnc(NC(=O)Cc3ccc(OC)cc3)o2)cc1	4.5µM*	4%	8	0%	1.8µM*
COC(=O)N/N=C/c1cn(Cc2ccc(F)cc2)c2ccccc12	3%	0%	-11	0%	45%
Cc1cccc(N2CCN(C(=O)c3cccc(N4C(=O)C5C6C=CC(C6)C5C4=O)c3)CC2C)c1 (centres undefined)	3%	13µM*	-8	-1%	?
Cc1ccc(C(=O)N2CCc3ccccc32)o1	-18%	?	9	5%	?
COc1ccc(C)cc1N1C(=N)/C(=C2/Nc3ccccc3S2)C(c2ccccc2)C1=O (centres undefined)	8.9µM*	?	-19	5%	2.5µM*
O=Nc1c(O)[nH]c2c(Cl)c(Cl)ccc12	0%	/	/	/	-30%
CC1Sc2ccc(S(=O)(=O)N3CCC(C(=O)N(C)Cc4ccco4)CC3)cc2NC1=O (centres undefined)	-8%	?	2	-1%	?
Oc1ccc(Cl)cc1C1=NNC(c2cccs2)C1 (centres undefined)	?	?	-6	-1%	5µM*
CCCC(=NC(C)CC)C1=C(O)CC(c2ccccc2)CC1=O (centres undefined)	-10%	1%	-88*	0%	25%
Nc1c(C(=O)Nc2ccc(S(=O)(=O)N3CCCC3)cc2)sc2nc3ccc(OC(F)(F)F)cc3cc12	10µM*	?	4	0%	16µM*
COc1cc([N+](=O)[O-])c2ncsc2c1	4%	-6%	11	0%	?
CCCOc1ccc(C(=O)NNC(=S)NC(=O)c2cccs2)cc1	7.9µM*	?	?	0%	8.9µM*
Cc1c(CN2CCc3c([nH]c4ccccc34)C2C2CCCCC2)cnn1C (centres undefined)	-9%	11%	-8	0%	-11%
Clc1ccccc1-c1nc(Nc2ccncc2)c2ccccc2n1	-10%	/	/	/	11µM*
CCOc1ccc(C(C)=O)cc1N1C(=O)C2C3C=CC(O3)C2C1=O (centres undefined)	6.3µM*	?	8	-1%	6.3µM*
O=C(Nc1nc(-c2ccccn2)cs1)Nc1ccc(F)cc1F	?	?	-1	?	3.5µM*
COc1ccccc1C(=O)NNC(=O)C(=O)Nc1ccc(C)c(Cl)c1	-18%	-4%	0	0%	?
CC(=O)c1cccc(NC(=S)NC(=O)CC(C)C)c1	7.9µM*	21%	-3	0%	?
O=C(Nc1ncnc2sc3c(c12)CCCCC3)c1ccccc1	20µM*	3%	-4	0%	11µM*
CC(C)c1cc(C(=O)NC2CCCc3c2cnn3-c2ccccc2F)no1 (centres undefined)	11µM*	?	-1	0%	-29%
Cc1cc(NC(=O)c2ccc(S(=O)(=O)N3CCOCC3)cc2)no1	16%	-3%	2	0%	-24%
N#Cc1cccc(NC(=O)N2CC[C@@]3(CCCNC3)C2)c1	4%	/	/	/	-12%
COc1ccc(Cl)cc1NC(=O)CN(C)C(=O)C12CC3CC(CC(Cl)(C3)C1)C2	-13%	18µM*	-1	0%	-12%
N#Cc1ccsc1NC(=O)c1ccc(Cl)c([N+](=O)[O-])c1	-1%	?	-15	1%	-3%
COc1ccc(C(=O)COC(=O)COc2cc(C)cc(C)c2)cc1	-1%	5%	0	-1%	1%
SMILES	VP16 counter	ELG1 repair inh	TSHR antag	B2AR arrestin	RORg inh
O=c1c(-c2cccc(Cl)c2)nc2cncnc2n1C1CC1	-5%	/	/	/	1%
CC(=O)Oc1ccc(/C=C2\C=C(c3ccc(C)cc3)OC2=O)cc1	?	18%	-3	-1%	0.45µM*
O=S(=O)(Nc1nc2ccccc2nc1NCc1ccco1)c1ccc(F)cc1	-9%	15µM*	3	0%	28%
CCNC(=S)NNC(=O)c1cc(-c2cc(C)ccc2C)nc2ccccc12	-22%	1%	-3	13%	0.35µM*
CC(C)(C)C1CCC2(CC1)NC(=S)N(c1ccccc1)N2 (centres undefined)	16µM*	?	5	0%	10µM*
C/C=C(\CS(=O)(=O)c1ccccc1)S(=O)(=O)c1ccccc1	6.3µM*	-26%	18	0%	3.5µM*
CCN(c1ccc(C(=O)CSc2nnc(C3CC3)n2C2CC2)cc1)S(C)(=O)=O	/	0%	13	0%	/
COC(=O)N/N=C(\C)c1ccc(OC(F)F)cc1	-15%	?	-1	0%	6%
CCCCC/C=C\C\C=C/C=C/C=C/[C@@H](SCC(NC(=O)CCC(N)C(=O)O)C(=O)NCC(=O)O)[C@@H](O)CCCC(=O)O (some centres undefined)	7%	/	/	/	18%
O=C1c2ccccc2CN1CCNC(=S)NC1CCCCC1	-25%	?	-10	0%	18µM*
CCCCCn1c(=S)[nH]c2ncccc2c1=O	2.8µM*	?	0	-1%	1.1µM*
CCNC(=S)Nc1cc(OC)c(NC(=O)c2ccco2)cc1OC	-10%	-5%	10	0%	13µM*
Clc1cc(Cl)cc(C2=N[C@@H](Cc3ccccc3)CO2)c1	3%	/	/	/	-29%
Cc1c(C(=O)Nc2ccc(F)cc2)nnn1-c1cccc(C(F)(F)F)c1	16µM*	5.8µM*	-32	0%	?
COc1cccc(C(=O)Nc2nc3ccccc3[nH]2)c1	10µM*	?	5	0%	4µM*
COc1ccc(N2CC(C(=O)N3CCN(c4ccccc4OC)CC3)CC2=O)cc1 (centres undefined)	-8%	-10%	-4	-1%	-1%
CC(C)c1nc(SCC(=O)Nc2cccc3ccccc23)n[nH]1	/	-9%	-15	-1%	/
CC(C)(C)NCC(O)COc1ccccc1C(C)(C)C (centres undefined)	2%	-4%	-10	0%	-4%
O=c1c2cc(N3CCOCC3)ccc2[nH]c(=S)n1CCCN1CCN(c2ccccc2F)CC1	?	6%	-3	0%	-39%
CCC1=C2CC[C@H]3C(=O)N(CC)C(=O)[C@H]3[C@H]2[C@@]2(C)C(=NCCc3c[nH]c4ccccc34)OC(=O)N2C1=O	6%	/	/	/	8%
Oc1ccc(C2=NNC(=NCc3ccc4c(c3)OCO4)SC2)c(O)c1	?	?	23	0%	1.6µM*
COc1cccc(-c2ccc3ncnc(NC4CC4)c3c2)c1	?	/	/	/	3%
CCN(CC(=O)Nc1ccccc1SC)Cc1nc2ccccc2c(=O)[nH]1	0.79µM*	4%	-5	?	0.22µM*
COc1ccc2c(c1)O[C@H](c1ccc3c(c1)OCO3)[C@@H](OC(=O)NCCc1ccc(OC)c(OC)c1)C2=O	-11%	/	/	/	3%
O=[N+]([O-])c1ccc(O)c(Nc2ncnc3ccccc23)c1	?	9%	9	0%	?

Assay outcomes as filed in PubChem BioAssay.
